Screening data from PubChem BioAssay.
A selection: hits, their analogues and other compounds. The true share with any hit is near 3.7%.
PfHsp90 yeast 2 – growth inhibition of PfHsp90-expressing yeast, primary screen, antimalarial PfHsp90 inhibitor project, S. cerevisiae, BacTiter-Glo luminescence, single point, set 2; inhibition, % at 9.4 µM; AID 504621, 2011; BacTiter-Glo ATP, 48 h; yeast lacking PDR1 and PDR3 efflux regulators; hit rate 0.32% among 310,000;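 active = every replicate shows inhibition above about 80%, whatever the replicate mean, limit read from the data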;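 also: 0% = DMSO neutral controls and 100% = 20 µM radicicol positive controls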
tim10-1 inh – growth inhibitors of tim10-1 mutant yeast, primary screen, luminescence, uHTS; S. cerevisiae tim10-1 ts strain growth, BacTiter-Glo, 24 h; inhibition, % at 20 µM; hit rate 2.2% among 330,000;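 active = inhibition of at least 40%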;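 also: mutant grown at 25 °C; 0% = DMSO wells with yeast and 100% = wells holding no yeast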
TIM10 inh – growth inhibitors of isogenic TIM10 control yeast, primary screen, counter-screen for tim10-1 yeast inhibitor project, luminescence, uHTS; S. cerevisiae TIM10 strain growth, BacTiter-Glo luminescence, 24 h; inhibition, % at 10 µM; hit rate 1.4% among 330,000; AID 463195, 2010;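 active = inhibition of 40% or more at the single tested concentration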;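 also: wild-type TIM10 isogenic control strain grown at permissive 25 °C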
tim23-1 inh – growth inhibitors of tim23-1 mutant yeast, primary screen, luminescence, uHTS. hit rate 1.3% among 330,000. inhibition, % at 20 µM. S. cerevisiae tim23-1 growth, BacTiter-Glo luminescence, 24 h;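 active = growth inhibition of the mutant yeast at or above 50%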;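 also: temperature-sensitive mutant grown at 25 °C; plate controls were DMSO-treated mutant yeast for no effect and medium wells lacking yeast for full effect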
Rce1 inh – yeast Rce1p protease inhibitors, primary screen, biochemical, fluorescence, cell-free homogeneous; CAAX prenyl protease 2 (Saccharomyces cerevisiae (strain ATCC 204508 / S288c)), Q03530; calls only; yeast membranes, quenched prenylated peptide cleavage fluorescence; hit rate 0.27% among 290,000;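 active = fall in fluorescence gain of 50% or more versus controls, with final raw signal at or below 3038400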;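 also: plate controls were neutral control wells for no effect and wells lacking membranes for full effect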
Target sequence (Q03530 whole entry, looked up): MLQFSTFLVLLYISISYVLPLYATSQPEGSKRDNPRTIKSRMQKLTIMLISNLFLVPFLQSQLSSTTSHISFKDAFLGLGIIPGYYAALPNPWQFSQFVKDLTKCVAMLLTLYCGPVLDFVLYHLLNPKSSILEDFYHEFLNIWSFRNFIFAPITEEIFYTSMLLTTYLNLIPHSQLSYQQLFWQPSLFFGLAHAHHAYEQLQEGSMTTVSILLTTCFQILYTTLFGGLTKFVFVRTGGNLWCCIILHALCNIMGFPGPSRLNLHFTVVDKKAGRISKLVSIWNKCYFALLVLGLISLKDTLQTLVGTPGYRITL
tim23-1 confirm – tim23-1 mutant yeast growth inhibitors, confirmation, luminescence, single concentration; shares compounds with tim23-1 inh; hit rate 83% among 4,400; inhibition, % at 20 µM; AID 463218, 2010; S. cerevisiae tim23-1 growth, BacTiter-Glo luminescence, 24 h;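 active = inhibition above about 39% in either of two replicate wells at 20 µM, limit read from the data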;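 also: temperature-sensitive tim23-1 mutant grown at 25 °C; 0% = DMSO wells with yeast and 100% = medium wells without yeast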
* marks the source's active call; other numbers are inactive results.

Screening S=c1[nH]nc(C2CCCCC2)n1/N=C/c1ccccc1 returned PfHsp90 yeast 2 6.7, tim10-1 inh 32.2, TIM10 inh 23.1, tim23-1 inh 67.2*, Rce1 inh inactive and tim23-1 confirm 39.8*.
`CSc1nc(-c2ccccc2)nc(NC(C)=O)c1C(C)=O` gave PfHsp90 yeast 2 -12.0, tim10-1 inh 3.1, TIM10 inh 8.2, tim23-1 inh 26.1 and Rce1 inh inactive.
COc1ccc(C2Nc3cccc4cccc(c34)N2)cc1Br was read as PfHsp90 yeast 2 -2.2, tim10-1 inh 23.2, TIM10 inh 25.8, tim23-1 inh 55.7*, Rce1 inh inactive and tim23-1 confirm 55.4*.
For CCCn1c(NC(=O)CCS(=O)(=O)c2ccc(C)cc2)nc2ccccc21 the results were tim10-1 inh 20.4, TIM10 inh 20.8, tim23-1 inh 25.7 and Rce1 inh inactive.
Screening CCN(CC(=O)Nc1c(F)cccc1F)C(=O)CCN1C(=O)C2CC=CCC2C1=O (stereo not given) returned PfHsp90 yeast 2 -5.2, tim10-1 inh 8.8, TIM10 inh 5.4, tim23-1 inh 11.9 and Rce1 inh inactive.
Screening Cc1nn(-c2ccccc2)c(OC(=O)c2cccs2)c1S(=O)(=O)c1ccccc1 returned PfHsp90 yeast 2 -22.2, tim10-1 inh 29.4, TIM10 inh 30.7, tim23-1 inh 58.2*, Rce1 inh inactive and tim23-1 confirm 51.3*.
CCCCNC1=CC(=O)C(=O)c2ccccc21 was read as PfHsp90 yeast 2 -9.8, tim10-1 inh -3.1, TIM10 inh 21.8, tim23-1 inh 55.3*, Rce1 inh inactive and tim23-1 confirm 55.6*.
Cc1nc(N2CCN(c3ccccn3)CC2)c2c(C)c(C(=O)Nc3c(C)cc(Br)cc3C)sc2n1 was read as PfHsp90 yeast 2 -7.4, tim10-1 inh 18.3, TIM10 inh 4.0, tim23-1 inh 19.3 and Rce1 inh inactive.
Screening O=c1c(Cl)nc2cc(Cl)ccc2n1CCNc1ncc(C(F)(F)F)cc1Cl returned PfHsp90 yeast 2 -6.3, tim10-1 inh 21.3, TIM10 inh -18.0, tim23-1 inh 62.3*, Rce1 inh inactive and tim23-1 confirm 7.7.
COc1ccc(C(=O)COC(=O)c2cc(C)no2)c(OC)c1 was read as PfHsp90 yeast 2 -33.7, tim10-1 inh 27.6, TIM10 inh 5.8 and tim23-1 inh 10.0.
For CC1(C)CNC(=O)CC(C)(C)N1 the results were PfHsp90 yeast 2 -26.5, tim10-1 inh 0.0, TIM10 inh -21.3 and tim23-1 inh 10.2.
CCOC(=O)c1c(C)oc2c1c(C(c1ccccc1)N1CCOCC1)c(O)c1ccccc12 (stereo not given) was read as tim10-1 inh 38.9, TIM10 inh 39.2, tim23-1 inh 66.2*, Rce1 inh inactive and tim23-1 confirm 42.8*.
Screening Cc1cccc(NC(=S)NC(=O)c2ccc(Br)o2)c1C returned PfHsp90 yeast 2 14.0, tim10-1 inh -4.4, TIM10 inh -2.3, tim23-1 inh -1.3 and Rce1 inh inactive.
`O=C(CCC1CCCCC1)NCCN1C2=NC[C@@H](Cc3ccccc3)N2C[C@H]1Cc1ccc(O)cc1` gave PfHsp90 yeast 2 -0.2, tim10-1 inh -1.4, TIM10 inh -2.2, tim23-1 inh 1.4 and Rce1 inh inactive.
For COc1ccc(-c2cc(=O)oc3cc(O)ccc23)cc1 the results were PfHsp90 yeast 2 -3.9, tim10-1 inh -1.5, TIM10 inh 21.9, tim23-1 inh 16.2 and Rce1 inh inactive.
For O=C(Nc1ccc(F)c(Cl)c1)C1CC2CCC1C2 (stereo not given) the results were PfHsp90 yeast 2 -24.0, tim10-1 inh 21.5, TIM10 inh 37.0, tim23-1 inh 60.9*, Rce1 inh inactive and tim23-1 confirm 68.5*.
Screening Nc1n[nH]c(C2CC2)c1N=Nc1ccc(Cl)cc1 returned tim10-1 inh 7.7, TIM10 inh 25.3, tim23-1 inh 69.5*, Rce1 inh inactive and tim23-1 confirm 23.9.
For COc1nc(-c2ccccc2)ccc1-c1noc(-c2cccnc2)n1 the results were PfHsp90 yeast 2 22.5, tim10-1 inh 16.8, TIM10 inh 4.9, tim23-1 inh 2.0 and Rce1 inh inactive.
O=C(Cn1cncn1)N/N=C/c1ccc(Cl)cc1 was read as PfHsp90 yeast 2 -16.0, tim10-1 inh -10.7, TIM10 inh -18.1, tim23-1 inh -2.6 and Rce1 inh inactive.
`Cc1nn2c(N3CCN(C)CC3)cc(C(C)(C)C)nc2c1-c1ccccc1` gave PfHsp90 yeast 2 4.2, tim10-1 inh -51.8, TIM10 inh 20.1, tim23-1 inh -15.2 and Rce1 inh inactive.
For O=C1N=C(N2CCCCC2)S/C1=C\c1ccccc1F the results were PfHsp90 yeast 2 -4.2, tim10-1 inh -3.9, TIM10 inh -1.9, tim23-1 inh 20.1 and Rce1 inh inactive.
`Cc1ccc(C(=O)Nc2ccc(S(=O)(=O)N3CCOCC3)cc2)cc1Br` gave tim10-1 inh 7.7, TIM10 inh 26.6 and tim23-1 inh 21.1.
Cn1c(=NC(=O)c2ccccc2[N+](=O)[O-])sc2cccc(F)c21 was read as PfHsp90 yeast 2 -22.5, tim10-1 inh 2.2, TIM10 inh -8.9, tim23-1 inh 97.0*, Rce1 inh inactive and tim23-1 confirm -14.8.
`O=C(NCCCc1ccccc1)c1c(O)nc2sccn2c1=O` gave PfHsp90 yeast 2 14.6, tim10-1 inh 35.5, TIM10 inh 31.2, tim23-1 inh 70.1*, Rce1 inh inactive and tim23-1 confirm 54.0*.
For O=C(COC(=O)c1ccc([N+](=O)[O-])o1)NCCc1ccccc1 the results were PfHsp90 yeast 2 -14.8, tim10-1 inh -165.8, TIM10 inh -156.9 and tim23-1 inh -7.9.
For COc1ccccc1C(O)(C(=O)N(NC(C)=O)c1ccccc1)c1ccccc1OC the results were PfHsp90 yeast 2 19.2, tim10-1 inh -14.8, TIM10 inh 7.1, tim23-1 inh -2.2 and Rce1 inh inactive.
`CCn1c(Cn2nnc(-c3ccccc3)n2)nnc1SCc1ccc(Cl)c(Cl)c1` gave PfHsp90 yeast 2 29.1, tim10-1 inh 32.9, TIM10 inh 28.5, tim23-1 inh 53.2* and tim23-1 confirm 45.3*.
`Cc1cnc(NC(=O)c2cc3c(s2)CCCC3)s1` gave PfHsp90 yeast 2 -1.7, tim10-1 inh 26.5, TIM10 inh 28.3, tim23-1 inh 54.8*, Rce1 inh inactive and tim23-1 confirm 46.8*.
Screening Fc1ccc(/C=N/n2c(C3CCCCC3)n[nH]c2=S)cc1 returned PfHsp90 yeast 2 -3.8, tim10-1 inh 35.2, TIM10 inh 34.4, tim23-1 inh 71.1*, Rce1 inh inactive and tim23-1 confirm 31.5.
For CCC(CC)C(=O)Nc1c(C(=O)N2CCN(c3ccccc3)CC2)oc2ccccc12 the results were PfHsp90 yeast 2 -3.4, tim10-1 inh 39.0, TIM10 inh 28.1, tim23-1 inh 51.2*, Rce1 inh inactive and tim23-1 confirm 42.0*.
`c1ccc(-n2nc3c(ccc4cnnc43)[nH]2)cc1` gave PfHsp90 yeast 2 -17.1, tim10-1 inh 24.3, TIM10 inh 21.5, tim23-1 inh 53.4*, Rce1 inh inactive and tim23-1 confirm 50.3*.
